# GLP-1R inv ag – acts as inverse agonist at human GLP-1 receptor | Potency, µM (top dose mostly 38.3 µM), inactives show at the highest dose activity change, negative = inhibition, actives largely listed as inhibitors | HEK293 GLP-1R CRE-luciferase, luminescence, 24 h; GLP-1R form is constitutively active | AID 624417 | hit rate 1.6% among 410,000 | P43220; note: % is set by controls: 0 for no effect and ±100 for the full control effect; nearly all actives have a fitted effect of over 55% in size
# Target sequence (P43220 whole entry, looked up): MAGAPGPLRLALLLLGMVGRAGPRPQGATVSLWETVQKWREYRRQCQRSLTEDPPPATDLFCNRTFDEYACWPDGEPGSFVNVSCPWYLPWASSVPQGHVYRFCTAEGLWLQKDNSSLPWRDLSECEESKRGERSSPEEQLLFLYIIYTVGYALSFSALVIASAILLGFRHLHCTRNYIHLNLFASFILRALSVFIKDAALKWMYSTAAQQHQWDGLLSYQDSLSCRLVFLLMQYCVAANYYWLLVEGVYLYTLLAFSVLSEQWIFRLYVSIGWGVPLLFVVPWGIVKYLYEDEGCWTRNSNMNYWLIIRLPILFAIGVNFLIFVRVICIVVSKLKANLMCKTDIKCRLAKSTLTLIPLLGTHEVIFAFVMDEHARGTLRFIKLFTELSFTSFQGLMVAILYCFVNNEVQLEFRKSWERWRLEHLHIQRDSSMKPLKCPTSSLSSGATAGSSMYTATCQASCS
#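 GLP-1R inverse agonism mode: basal reporter luminescence in engineered HEK293 cells measured after one day of compound exposure at 37 deg C, with a 12 min room-temperature detection step.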
# BRCA1 expr act – increases BRCA1 expression | Potency, µM (titrated, usually from 46.1 µM), without a hit: at the top dose activation, hits mostly activators | hit rate 1.1% among 380,000 | AID 624202 | MCF7-BRCA1-FFLuc reporter, luminescence, 48 h; response scale: scaled: vehicle 0%, 10 µM genistein 100%; note: nearly all actives have a fitted effect of over 80% in size
#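 Quantitative HTS in MCF7 cells stably reporting BRCA1 expression via firefly luciferase. Compound treatment lasts 48 h at 37 °C in phenol-red free MEM. Activation is expressed relative to genistein at 10 microM and DMSO.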
# HEK293 tox – cytotoxicity in counter-screen for GLP-1R inverse agonists | Potency, µM (titrated, usually from 38.3 µM), for inactives: at the highest dose activity change, negative = inhibition, actives largely listed as inhibitors | HEK293 cAMP-luciferase reporter cells, luminescence, 24 h | hit rate 0.13% among 410,000 | AID 624418;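 note: loss of luciferase light is scored as toxicity; % is set by controls: 0 for no effect and ±100 for the full control effect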
#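 Step one: seed cells (200 cells/uL, DMEM with 10% Nu serum, 1% pen-strep). Step two: 12-hour incubation at 37 deg C. Step three: pin 23 nL compound, incubate 24 hr. Step four: add luciferase reagent, read luminescence 12 min later.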
# GLP1R ag – activates the human GLP-1 receptor; AID 624172; HEK293 GLP-1R CRE-luciferase, luminescence, 4-6 h; cells express a hypersensitive GLP-1R form; Potency, µM (series often up to 45.6 µM), for inactives: at the highest dose activation, most hits filed as activators; hit rate 0.007% among 380,000; P43220; note: % of control where 0% means no effect
# Mito fusion yeast – inhibitors of mitochondrial division or activators of mitochondrial fusion | S. cerevisiae fusion-defective mutant growth rescue, CellTiterGlo 48 h | Potency, µM (doses to about 46.1 µM), for inactives: top-dose growth rescue (activation), hits mostly activators | hit rate 0.23% among 320,000; note: % of control where 0% means no effect; nearly all actives have a fitted effect of over 45% in size
#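 Growth-rescue viability read-out: after 48 h at the non-permissive 37C in glycerol/ethanol YPEG, yeast mitochondrial fusion mutants are measured by CellTiterGlo luminescence; compounds (23 nl pinned per well) restoring growth score as division inhibitors or fusion activators.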
# * marks the source's active call; other numbers are inactive results; ? = inconclusive; . = no result shown; [ ] = remark or other dose. Most compounds without a hit are left out; they make up all but 2.8% or so of the library. Calls come from the whole dose curve; as a rule, active = well fitted curve in the direction sought with a large enough effect; inconclusive = small, poorly fitted or top-dose-only effect, or another doubt; inactive = no such curve, though single readings can be large; an effect the other way counts as inactive or inconclusive. Potency is the fitted concentration of half-maximal effect.
SMILES,GLP-1R inv ag,BRCA1 expr act,HEK293 tox,GLP1R ag,Mito fusion yeast
CC(NC1=CC(=O)c2cccnc2C1=O)C(O)c1ccccc1 (centres undefined),?,-94%,11µM*,-34%,.
O=C(/C=C/c1ccccc1Cl)NCc1cccs1,-17%,4µM*,-2%,11%,?
CC(=O)Nc1ccc(C(=O)/C=C/c2ccco2)cc1,34%,76%,8%,3%,0%
C[C@H](CO)N1C[C@H](C)[C@@H](CN(C)Cc2ccccc2)Oc2c(NS(=O)(=O)c3ccc(F)cc3)cccc2C1=O,21%,-5%,-21%,13%,.
O=C(NCc1ccco1)c1cc(S(=O)(=O)N2CCCc3ccccc32)ccc1Cl,4.5µM*,-38%,-6%,2%,-1%
CC(C(=O)Nc1cccc([N+](=O)[O-])c1)N1CCN(C/C=C/c2ccccc2)CC1 (centres undefined),10µM*,-30%,-28%,11%,0%
CC(C)c1ccc(S(=O)(=O)c2nnn3c2nc(N2CCCCC2)c2sccc23)cc1,16%,.,1%,.,.
Cc1cccc(NC(=O)C2CCN(S(=O)(=O)c3c(C)c(C)cc(C)c3C)CC2)n1,?,-87%,-8%,2%,20µM*
O=C(Nc1ccc(Cl)c(Cl)c1)c1ccccc1,?,31%,8%,-1%,?
C[C@@H]1CN([C@H](C)CO)C(=O)c2cc(NC(=O)C3CCCCC3)ccc2O[C@@H]1CN(C)Cc1ccncc1,7%,0%,3%,-2%,.
Cc1ccc(C(=O)Nc2cc(C(C)C)c(O)c(C(C)C)c2)cc1,4.5µM*,0%,3%,-12%,?
Clc1cccc(Nc2nnc(-c3ccccc3)c3ccccc23)c1,.,-34%,.,.,.
CCOc1ccc(C(=O)Cc2ccccc2)cc1,4%,?,-1%,1%,.
CC(C)(C)OC(=O)N(CCc1ccccc1)Cc1ccc(OCc2cccc(NC(=O)/C=C/c3ccccc3)c2)cc1,?,86%,1%,0%,.
Fc1ccc(-c2nc3c(Cl)cc(C(F)(F)F)cn3c2Cc2cccc(Cl)c2)cc1,-1%,5%,3%,-1%,.
CC(=O)Nc1ccc2nc(SCC(=O)Nc3ccc(N4CCOCC4)c(Cl)c3)sc2c1,2%,13µM*,-19%,15%,-7%
O=C(NNc1cc(C(F)(F)F)ccc1Cl)c1ccc(=O)[nH]c1,3.5µM*,-26%,-8%,9%,-21%
CCCCOc1ccc(S(=O)(=O)NC(=O)C2(C)CCN2C(=O)Cc2ccccc2Cl)cc1 (centres undefined),?,13%,-3%,-4%,.
Cc1cc(C(=O)COC(=O)c2ccc(O)cc2)c(C)n1-c1ccccc1F,10µM*,-3%,-11%,3%,6%
CCNC(=O)c1cc2ccccc2o1,0%,0%,-12%,2%,-1%
CNCC(O)CN(c1ccccc1)c1ccccc1 (centres undefined),6.3µM*,0%,-2%,1%,-10%
CCn1c(C)cc2c(c1=O)C(c1ccc3c(c1)OCO3)C(C#N)=C(N)O2 (centres undefined),96%,2%,2%,18%,2%
CN1CCN(c2ccc(NC(=O)COc3ccc4ccccc4c3)cc2)CC1,7.1µM*,19%,-7%,21%,0%
COc1ccc(-c2ccc(C)cc2)cc1[C@H]1[C@@H]2C=CCC[C@@]2(C)C(=O)N1Cc1ccccc1,10µM*,-36%,1%,5%,-44%
CCOc1cccc(CN2CCC(n3nccc3NC(=O)CCCc3ccccc3)CC2)c1,10µM*,-3%,-6%,17%,-2%
SMILES,GLP-1R inv ag,BRCA1 expr act,HEK293 tox,GLP1R ag,Mito fusion yeast
N#C/C(=C\c1cccs1)C(=O)Nc1nccs1,19%[7.66 µM],14µM*,-19%[7.66 µM],3%,2%
COc1ccc(C(=O)NCC(=O)c2ccccc2)cc1,-15%,102%,-10%,8%,-1%
Cc1c(Cl)cccc1Nc1ccccc1C(=O)O,3%,-35%,3%,-5%,-7%
C=CC[n+]1c(C)csc1Nc1cccc(Br)c1,?,55%,-5%,12%,1%
Cc1cc(C(=O)OCC(=O)Nc2nc(-c3ccccc3)cs2)c(C)o1,0%,14%,-18%,-25%,6%
CCNC(=O)c1ccccc1SCc1ccccc1,-25%,24%,3%,3%,0%
CCOC(=O)Nc1nc2ccccc2s1,7%,5.6µM*,17%,-5%,3%
CN1CCN(C(=S)c2cn(Cc3ccc(F)cc3)c3ccccc23)CC1,10µM*,-11%,-7%,10%,1%
Cc1ccc2cccc(N=Cc3c(C)[nH]n(-c4ccccc4)c3=O)c2n1,5.6µM*,-79%,8%,20%,7%
O=C(CN1C(=O)NC(c2ccccc2)(c2ccccc2)C1=O)NC1CCS(=O)(=O)C1 (centres undefined),3%,-18%,0%,10%,-2%
Cc1ccc(NC(=O)CN(C)CC(=O)Nc2ccccc2C#N)cc1,-5%,5%,-26%,11%,?
CCOC(=O)c1c(-c2ccccc2)csc1NC(=O)c1cc(-c2ccc(Br)cc2)on1,6%,.,-14%,.,.
CC1(Oc2ccc(Cl)cc2)CCN(Cc2cccn2-c2nccs2)C1 (centres undefined),-5%,-9%,-1%,-9%,.
S=C(Nc1ccc(Nc2ccccc2)cc1)NC1CCCCCC1,5µM*,-80%,-8%,5%,5%
Cc1n[nH]c(C)c1S(=O)(=O)N(CC(=O)Nc1ccc(C(F)(F)F)cc1)c1ccc(C(C)C)cc1,10µM*,.,-12%,.,.
O=C(/C=C/c1ccc(Cl)cc1Cl)Nc1cccc(S(=O)(=O)NC2=NCCCCC2)c1,10µM*,23%,-15%,9%,-3%
CN(CC(O)CN)CC(O)CN1CCCCC1 (centres undefined),-1%,-7%,0%,-3%,3%
CCc1ccc(-c2cc(C(=O)Nc3ccc(S(=O)(=O)NC(C)=O)cc3)c3ccccc3n2)cc1,-26%,73%,4%,1%,2%
O=C(NCCSCc1ccco1)Nc1ccc(Cl)cc1,?,8.9µM*,13%,-8%,-8%
CCCn1c(=S)[nH]c2cc(C(=O)N3CCN(C(=O)OCC)CC3)ccc2c1=O,-3%,0%,-5%,13%,-1%
O=C(O)c1ccc(N=Nc2c(O)[nH]c3cc(Cl)ccc23)cc1,43%,5%,30%,5%,?
CCc1cccc(C)c1Nc1nn2c(=O)c3ccccc3nc2s1,-2%,.,1%,.,.
O=[N+]([O-])c1ccc2oc(/C=C/c3ccc(O)cc3)nc2c1,6%,10µM*,3%,-2%,.
Cc1nc(Nc2nc3ccccc3o2)nc(C)c1C,?,-48%,1%,-1%,3%
